The full ranking holds about 25,000 sequences; the median of “ln(normalized median fluorescence intensity)” is about 6.7, and the highest 2% start at about 10. For the sample, the highest values were picked, then their nearest neighbours and some sequences at random.

The test system of the assay is PfHDP1 homeodomain (GST-tagged). Description: gcPBM binding intensity (ln(normalized median fluorescence intensity)); higher = stronger DNA binding. Summed up: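 Binding intensity is defined as the maximum Masliner-normalised natural-log median intensity across replicate spots for either probe orientation. It was measured on an Agilent 4 × 180k array of primer-extended double-stranded 36-bp intergenic genomic probes and negative controls, to which GST-tagged P. falciparum DNA-binding domains made in E. coli were applied for 1 h in 1× PBS with 1% milk, 0.2 mg/ml BSA, 0.5% salmon testes DNA and 0.03% Triton X-100. Detection was by Alexa488 anti-GST antibody and scanning at 488 nm.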
In the case of “TATTATTGTCTTTCAAAAAAAAAAAAAAAAAAAAAA [CACACA_negctrl_site1242]”, the “gcPBM binding intensity (ln)” value came to 6.11. Take “TTATATGTTTTGTGTACACAATTTATTAAATTAATA [CACACA_site5645]”: the “gcPBM binding intensity (ln)” value amounted to 8.03. As to “CAAAACAAAGTTGCCGCACACAGATACGCACCCAAG [CACACA_site3455]”, the “gcPBM binding intensity (ln)” value was determined as 7.09. Consider “ATGCAAATAATATAAAGTACACAACATCGCCCAAAG [XGTACX_site1825]”, for which the “gcPBM binding intensity (ln)” value is 7. In the case of “CACTTTAATTTATGCACACATATGGAACAACAGCCA [CACACA_site994]”, the “gcPBM binding intensity (ln)” value is 10.6. As to “CTTTTTTTTTTATGCACACACAATTATACATTCCTT [CACACA_site3877]”, the “gcPBM binding intensity (ln)” value turned out to be 10.6. Regarding “AATGCACAGCTCTTAGGCAAAAGTGGGTATTTACAC [GTGCAC_negctrl_site579]”, the “gcPBM binding intensity (ln)” value is 8.63.

Consider “ATATATTATATAATATGTACATAATAAAATTTAAAT [XGTACX_site1900]”, for which the “gcPBM binding intensity (ln)” value stood at 6.79.

With AACTGAGAAACCGAAGTGCAATATGTATATATACAT, the “gcPBM binding intensity (ln)” value turned out to be 9.08. Regarding “TTTTTTTCAATATTTGCACACGATTATAATATTTAA [CACACA_site2237]”, the “gcPBM binding intensity (ln)” value was 10.3. As to “AACATAAATTACTTTTTACACACTAATATAAAATAC [CACACA_site8297]”, the “gcPBM binding intensity (ln)” value came to 6.54. Consider “TTTTTTTCAATATTTGCACACGATTAAAATATTTAA [CACACA_site5266]”, for which the “gcPBM binding intensity (ln)” value worked out at 10.6. Turning to “AAAAAAAAATATATATATATATATATATTTATGTAT [GTGCAC_negctrl_site483]”, the “gcPBM binding intensity (ln)” value stood at 6.92. “TAAGGGATATGTATATGTACATACAAATATATATAA [XGTACX_site2892]”: the “gcPBM binding intensity (ln)” value was 6.63.

For “ATTTTTTTATTTTGTGCACACACATAAAAATATATA [CACACA_site762]”, the “gcPBM binding intensity (ln)” value is 11.4. Regarding “ATATATCTACAAATATGTACACACACACATATATAT [XGTACX_site1075]”, the “gcPBM binding intensity (ln)” value stood at 6.9.

Regarding “AATGTATATATGTAATGTACATATATAATGTATATA [XGTACX_site6510]”, the “gcPBM binding intensity (ln)” value was 6.6. For “TCTATTATCCTTTGCACACAAAATAAATGAAAAAAT [CACACA_site3029]”, the “gcPBM binding intensity (ln)” value stood at 9.75. Consider “ACATATTATTCAAGTGCACACTTTATATTTATGATT [CACACA_site3295]”, for which the “gcPBM binding intensity (ln)” value came to 8.81. The result for “TTTATTATATGCACACGTACATATAATATATATATA [XGTACX_site4108]” reads 10.8; that for “TGTGTATATGTGCAAAGTACAAAAAAGAAATTATTT [XGTACX_site7569]”, 9.87; that for “TATTCTAGTCTGCTTACACACATATTTATATTTATA [CACACA_site7432]”, 7.53. Consider “TTTTTTTATCAATGTTGTACTTTTTTTTTTTTCCAT [XGTACX_site8864]”, for which the “gcPBM binding intensity (ln)” value worked out at 6.18. In the case of “CGAAATAAATCTTATGCACACAAATAATTAATTAAA [CACACA_site8491]”, the “gcPBM binding intensity (ln)” value stood at 10.5.

On to “TATATAATCGAGTGCACACACAAAAAAAAAGTGAAC [CACACA_site1483]”, for which the “gcPBM binding intensity (ln)” value is 10.4. For the sequence “AAAAATAAAGGGTGTGCACACAAAAATATATATATA [CACACA_site1727]”, the “gcPBM binding intensity (ln)” value worked out at 10.7. Turning to “ATATTACCCATATATGCACACATTGTAGTTATTTAT [CACACA_site2636]”, the “gcPBM binding intensity (ln)” value amounted to 9.18. Regarding “ATATTTATAAATTGCACACAAATAATAACATTATAT [CACACA_site5322]”, the “gcPBM binding intensity (ln)” value amounted to 10.6. As to “GAATGTCTAATTTTGATGCACACTTTTGTGCAATTA [CACACA_site2902]”, the “gcPBM binding intensity (ln)” value came to 11.1. “TTAATAATAAAAAGGAGTACACTAATATACTATAAA [XGTACX_site2346]”: the “gcPBM binding intensity (ln)” value was found to be 6.35. On to “TTTCATTTGTCGTTATGTACTTATTAAATATTATTA [XGTACX_site7709]”, for which the “gcPBM binding intensity (ln)” value worked out at 6.92. For “CTTTGTAGTATATTAACACACAACTGTTTATAATAT [CACACA_site6038]”, the “gcPBM binding intensity (ln)” value was 6.53. For “TTTTTATGGACTATGGTGCATTATATATAAATGAAA [GTGCAC_site9557]”, the “gcPBM binding intensity (ln)” value was 10.3. For AATATATATATTAGAGTGCACATAATTATTTGCTAA, the “gcPBM binding intensity (ln)” value worked out at 8.88. Turning to TAAAAAATTAATAAAGTGCATAAATATTACAATATT, the “gcPBM binding intensity (ln)” value was found to be 7.68.

The values are drawn from the supplement of paper PMC11417369.
